Laboratory results published in PubChem BioAssay (NCATS).
Results filed as inconclusive are left out. Calls of active or inactive are those of the source. Calls come from the whole dose curve; as a rule, active = well fitted inhibition curve with a large enough effect; inconclusive = small, poorly fitted or top-dose-only effect; inactive = flat fitted curve, though single readings scatter.

Assays:
[1] = qHTS profiling for inhibitors of Plasmodium falciparum proliferation (AID 504749); note: nearly all actives have a fitted effect of over 60% in size;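 for activity, negative = inhibition: 0% = DMSO vehicle and full inhibition = artemisinin control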; conditions: P. falciparum in erythrocytes, SYBR Green DNA, 72 h
Outline: (§1)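 Parasite proliferation within erythrocytes, 72 h exposure. Endpoint: SYBR Green I fluorescence after overnight lysis at room temperature. Controls: 0.29 uM artemisinin, DMSO.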

[2] = system: 3D7; assay: as above; conditions: P. falciparum in erythrocytes, SYBR Green DNA, 72 h; series mostly up to 28.7 µM
Outline: as §1

[3] = system: 7G8; assay: as above; conditions: P. falciparum in erythrocytes, SYBR Green DNA, 72 h; series mostly up to 28.7 µM
Outline: as §1

[4] = system: AA1029; assay: as above; conditions: P. falciparum in erythrocytes, SYBR Green DNA, 72 h; series mostly up to 28.7 µM
Outline: as §1

[5] = system: AS120; assay: as above; conditions: P. falciparum in erythrocytes, SYBR Green DNA, 72 h; series mostly up to 28.7 µM
Outline: as §1

[6] = system: ATS189; assay: as above; conditions: P. falciparum in erythrocytes, SYBR Green DNA, 72 h; series mostly up to 28.7 µM
Outline: as §1

[7] = system: ATS95; assay: as above; conditions: P. falciparum in erythrocytes, SYBR Green DNA, 72 h; series mostly up to 28.7 µM
Outline: as §1

[8] = system: C2A; assay: as above; conditions: P. falciparum in erythrocytes, SYBR Green DNA, 72 h; series mostly up to 28.7 µM
Outline: as §1

[9] = system: CP185; assay: as above; conditions: P. falciparum in erythrocytes, SYBR Green DNA, 72 h; series mostly up to 28.7 µM
Outline: as §1

[10] = system: CP191; assay: as above; conditions: P. falciparum in erythrocytes, SYBR Green DNA, 72 h; series mostly up to 28.7 µM
Outline: as §1

[11] = system: CP192; assay: as above; conditions: P. falciparum in erythrocytes, SYBR Green DNA, 72 h; series mostly up to 28.7 µM
Outline: as §1

[12] = system: CP194; assay: as above; conditions: P. falciparum in erythrocytes, SYBR Green DNA, 72 h; series mostly up to 28.7 µM
Outline: as §1

[13] = system: CP201; assay: as above; conditions: P. falciparum in erythrocytes, SYBR Green DNA, 72 h; series mostly up to 28.7 µM
Outline: as §1

[14] = system: CP203; assay: as above; conditions: P. falciparum in erythrocytes, SYBR Green DNA, 72 h; series mostly up to 28.7 µM
Outline: as §1

[15] = system: CP211; assay: as above; conditions: P. falciparum in erythrocytes, SYBR Green DNA, 72 h; series mostly up to 28.7 µM
Outline: as §1

[16] = system: CP215; assay: as above; conditions: P. falciparum in erythrocytes, SYBR Green DNA, 72 h; series mostly up to 28.7 µM
Outline: as §1

[17] = system: CP217; assay: as above; conditions: P. falciparum in erythrocytes, SYBR Green DNA, 72 h; series mostly up to 28.7 µM
Outline: as §1

[18] = at 28.7 µM (top of the series), parasite line A
[19] = at 28.7 µM (top of the series), parasite line B
[20] = at 12.8 µM (top of the series), parasite line A
[21] = at 12.8 µM (top of the series), parasite line B
Potency is the fitted concentration of half-maximal effect.

Cc1nc(-c2ccc(Cl)cc2)oc1COC(C)(C)C(=O)O
inactive: activity, negative = inhibition [1, 18] 9.36% | activity, negative = inhibition [1, 19] 9.87% | Potency [2] | Potency [3] | Potency [4] | Potency [5] | Potency [6] | Potency [7] | Potency [8] | Potency [9] | Potency [10] | Potency [11] | Potency [12] | Potency [13] | Potency [14] | Potency [15] | Potency [16] | Potency [17]

CCCCNC(=O)NS(=O)(=O)c1ccc(N)cc1
inactive: activity, negative = inhibition [1, 18] 5.61% | activity, negative = inhibition [1, 19] 12.3% | Potency [2] | Potency [3] | Potency [4] | Potency [5] | Potency [6] | Potency [7] | Potency [8] | Potency [9] | Potency [10] | Potency [11] | Potency [12] | Potency [13] | Potency [14] | Potency [15] | Potency [16] | Potency [17]

Cc1c(-c2ccccc2)oc2c(C(=O)OCCN3CCCCC3)cccc2c1=O
inactive: activity, negative = inhibition [1, 20] 0.972% | activity, negative = inhibition [1, 21] 6.11% | Potency [2] | Potency [3] | Potency [4] | Potency [5] | Potency [6] | Potency [7] | Potency [8] | Potency [9] | Potency [10] | Potency [11] | Potency [12] | Potency [13] | Potency [14] | Potency [15] | Potency [16] | Potency [17]

COc1cc(NS(=O)(=O)c2ccc(N)cc2)ncn1
inactive: activity, negative = inhibition [1, 20] 3.14% | activity, negative = inhibition [1, 21] 1.14% | Potency [2] | Potency [3] | Potency [4] | Potency [5] | Potency [6] | Potency [7] | Potency [8] | Potency [9] | Potency [10] | Potency [11] | Potency [12] | Potency [13] | Potency [14] | Potency [15] | Potency [16] | Potency [17]

CCc1oc2ccccc2c1C(=O)c1cc(I)c(O)c(I)c1
inactive: activity, negative = inhibition [1, 18] -1.64% | activity, negative = inhibition [1, 19] -5.21% | Potency [2] | Potency [3] | Potency [4] | Potency [5] | Potency [6] | Potency [7] | Potency [8] | Potency [9] | Potency [10] | Potency [11] | Potency [12] | Potency [13] | Potency [14] | Potency [15] | Potency [16] | Potency [17]

CCCCCCCCCCCCCC[N+](C)(C)Cc1ccccc1
active: Potency ([1]; parasite line A) 4.47 µM | Potency ([1]; parasite line B) 7.94 µM | Potency [2] 3.55 µM | Potency [3] 2.24 µM | Potency [4] 6.31 µM | Potency [5] 7.08 µM | Potency [6] 7.08 µM | Potency [7] 7.08 µM | Potency [8] 3.98 µM | Potency [9] 6.31 µM | Potency [10] 2.51 µM | Potency [11] 6.75 µM | Potency [12] 6.75 µM | Potency [13] 7.57 µM | Potency [14] 6.01 µM | Potency [15] 4.26 µM | Potency [16] 5.36 µM | Potency [17] 5.62 µM

O[C@@H](c1cc(C(F)(F)F)nc2c(C(F)(F)F)cccc12)[C@H]1CCCCN1
active: Potency ([1]; parasite line A) 0.0316 µM | Potency ([1]; parasite line B) 0.0126 µM | Potency [2] 0.0355 µM | Potency [3] 0.0079 µM | Potency [4] 0.0112 µM | Potency [5] 0.02 µM | Potency [6] 0.0282 µM | Potency [7] 0.0282 µM | Potency [8] 0.0708 µM | Potency [9] 0.0794 µM | Potency [10] 0.0501 µM | Potency [11] 0.12 µM | Potency [12] 0.213 µM | Potency [13] 0.379 µM | Potency [14] 0.0849 µM | Potency [15] 0.213 µM | Potency [16] 0.0953 µM | Potency [17] 0.0398 µM

CC(C)Nc1cccnc1N1CCN(C(=O)c2cc3cc(NS(C)(=O)=O)ccc3[nH]2)CC1
active: Potency [3] 12.6 µM
inactive: activity, negative = inhibition [1, 18] -10.7% | activity, negative = inhibition [1, 19] 24% | Potency [2] | Potency [4] | Potency [5] | Potency [6] | Potency [7] | Potency [8] | Potency [9] | Potency [10] | Potency [11] | Potency [12] | Potency [13] | Potency [14] | Potency [15] | Potency [16] | Potency [17]

CCC1Nc2cc(Cl)c(S(N)(=O)=O)cc2S(=O)(=O)N1 (centres undefined)
inactive: activity, negative = inhibition [1, 18] 11% | activity, negative = inhibition [1, 19] 6.74% | Potency [2] | Potency [3] | Potency [4] | Potency [5] | Potency [6] | Potency [7] | Potency [8] | Potency [9] | Potency [10] | Potency [11] | Potency [12] | Potency [13] | Potency [14] | Potency [15] | Potency [16] | Potency [17]

FC(F)(F)C(F)(F)C(F)(F)C(F)(F)C(F)(F)C(F)(F)C(F)(F)C(F)(F)Br
inactive: activity, negative = inhibition [1, 18] 2.77% | activity, negative = inhibition [1, 19] -1.15% | Potency [2] | Potency [3] | Potency [4] | Potency [5] | Potency [6] | Potency [7] | Potency [8] | Potency [9] | Potency [10] | Potency [11] | Potency [12] | Potency [13] | Potency [14] | Potency [15] | Potency [16] | Potency [17]

CCOC(=O)[C@H](CCc1ccccc1)N[C@@H](C)C(=O)N1[C@H](C(=O)O)C[C@H]2CCCC[C@@H]21
inactive: activity, negative = inhibition [1, 18] 8.44% | activity, negative = inhibition [1, 19] 4.83% | Potency [2] | Potency [3] | Potency [4] | Potency [5] | Potency [6] | Potency [7] | Potency [8] | Potency [9] | Potency [10] | Potency [11] | Potency [12] | Potency [13] | Potency [14] | Potency [15] | Potency [16] | Potency [17]

CCCCC(CC)COC(=O)c1ccc(N(C)C)cc1 (centres undefined)
inactive: activity, negative = inhibition [1, 18] 7.25% | activity, negative = inhibition [1, 19] -4.81% | Potency [2] | Potency [3] | Potency [4] | Potency [5] | Potency [6] | Potency [7] | Potency [8] | Potency [9] | Potency [10] | Potency [11] | Potency [12] | Potency [13] | Potency [14] | Potency [15] | Potency [16] | Potency [17]

CCOC(=O)c1c(N)sc2c1CCN(Cc1ccccc1)C2
active: Potency ([1]; parasite line A) 10 µM | Potency ([1]; parasite line B) 5.01 µM | Potency [2] 11.2 µM | Potency [3] 6.31 µM | Potency [4] 5.01 µM | Potency [5] 8.91 µM | Potency [6] 7.94 µM | Potency [7] 8.91 µM | Potency [8] 11.2 µM | Potency [9] 5.01 µM | Potency [10] 5.01 µM | Potency [11] 5.36 µM | Potency [12] 7.57 µM | Potency [13] 6.75 µM | Potency [14] 4.26 µM | Potency [15] 6.75 µM | Potency [16] 8.49 µM | Potency [17] 5.62 µM
